The record followed here is PubChem BioAssay.

Active and inactive are the calls of the source.

The target in one experiment is Albumin (Bos taurus) (UniProt P02769). Briefly: bovine serum albumin binders on microarray, profiling panel, artefact control for SMM control protein annotation, biochemical, small-molecule microarray, Alexa647 label, 635/667 nm fluorescence (AID 1118).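 Also: score merges 667 nm emission intensity and signal-to-noise per printed compound spot.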 Conditions: BSA-A647 binding, fluorescence 635 nm, higher = more signal.
Sequence of Albumin (Bos taurus) (P02769 whole entry, looked up): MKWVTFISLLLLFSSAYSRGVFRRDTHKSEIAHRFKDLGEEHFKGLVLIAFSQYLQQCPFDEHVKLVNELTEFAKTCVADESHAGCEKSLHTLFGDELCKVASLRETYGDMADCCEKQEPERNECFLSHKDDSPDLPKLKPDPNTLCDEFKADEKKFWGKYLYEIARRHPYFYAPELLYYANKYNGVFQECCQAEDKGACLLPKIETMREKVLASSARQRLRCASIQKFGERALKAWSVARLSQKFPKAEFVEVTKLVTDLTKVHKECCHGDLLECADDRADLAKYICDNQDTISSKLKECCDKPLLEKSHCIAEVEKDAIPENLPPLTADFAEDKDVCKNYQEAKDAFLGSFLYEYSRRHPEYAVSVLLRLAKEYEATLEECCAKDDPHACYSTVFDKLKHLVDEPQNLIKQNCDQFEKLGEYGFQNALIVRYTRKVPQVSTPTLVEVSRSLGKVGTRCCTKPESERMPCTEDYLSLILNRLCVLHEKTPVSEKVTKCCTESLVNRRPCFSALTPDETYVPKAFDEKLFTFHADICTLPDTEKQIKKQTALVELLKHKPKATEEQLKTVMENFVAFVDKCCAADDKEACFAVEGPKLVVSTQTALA
The nature of experiment [1]: small-molecule microarray binders of probe aXIP, primary screen, biochemical, NeuroSMM set, 635/667 nm fluorescence (AID 1119).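 Also: probe is the protein aXip251-270 applied at 1 µg/mL to compound-printed slides; binding of probe to printed compounds measured as 667 nm fluorescence plus signal to noise.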 The note with it: higher = more signal, called active from +8 up or from −8 down.
The nature of experiment [2]: small-molecule binders of probe aNOTCH3, primary screen, biochemical, small-molecule microarray, 635/667 nm fluorescence (AID 1120).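 Also: probe is a biotin-tagged antibody raised against NOTCH3 rather than NOTCH3 protein; score merges spot fluorescence near 667 nm with spot signal to noise.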 The note with it: higher = more signal.
Experiment [3] can be described thus: small-molecule binders of probe aNOTCH2, primary screen, biochemical, small-molecule microarray, 635/667 nm fluorescence (AID 1121).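 Also: score merges feature fluorescence read at 667 nm with its signal to noise.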 The note with it: higher = more signal.
The target of experiment [4] is Carbonic anhydrase 2 (Homo sapiens) (UniProt P00918). Briefly: CAII small-molecule binders, profiling panel, biochemical, small-molecule microarray, Alexa647-labelled CAII (AID 1122). The note with it: CAII-A647 binding fluorescence, higher = more signal.
A short description of experiment [5]: COS7 lysate on small-molecule microarray, probe aHis, 635 nm (AID 1123).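 Also: z-score combines 667nm fluorescence intensity with signal-to-noise per printed compound spot.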 The note with it: COS7 cell lysate, fluorescence, higher = more signal.
A short description of experiment [6]: compound binding in COS7 lysate, probe aLAP1, primary screen, cell lysate, small-molecule microarray (AID 1124).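 Also: lysate comes from COS7 cells expressing LAP1 and is applied at 0.3 µg/mL; score merges spot fluorescence near 667 nm with signal-to-noise over triplicate slides.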 The note with it: probe aLAP1, fluorescence, higher = more signal.
The next experiment deals with Sam68 (KHDRBS1). Briefly: Sam68 small-molecule binders, primary screen, biochemical, small-molecule microarray, 635 nm fluorescence (AID 1125).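 Also: score merges 667 nm channel intensity with signal to noise over triplicate slides.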 The note with it: small-molecule microarray binding, higher = more signal.
Experiment [7] concerns Chordin-like protein 2 (CHRDL2). Briefly: CHRDL2 small-molecule binders, primary screen, biochemical, small-molecule microarray, 635 nm fluorescence (AID 1126).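 Also: printed compound slides probed with Chrdl2 protein at 4 µg/mL for 1 h at 4 C; score merges 667 nm emission intensity with signal to noise over three replicate slides.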 The note with it: small-molecule microarray binding, fluorescence 635 nm; higher = more signal.
Experiment [8] concerns the target Concanavalin-A (Canavalia ensiformis) (UniProt P02866). The experiment in a line: ConA small-molecule binders, primary screen, artefact control for SMM control protein annotation, biochemical, small-molecule microarray, Alexa647 label, 635 nm (AID 1127).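 Also: z combines 667 nm emission intensity with signal-to-noise across three replicate slides.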 The note with it: ConA-A647 binding fluorescence, higher = more signal.
The nature of experiment [9]: anti-His antibody binders, primary screen, artefact control for SMM control protein annotation, biochemical, small-molecule microarray, 635 nm fluorescence (AID 1128).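 Also: score merges feature fluorescence with signal-to-noise for each printed compound spot.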 The note with it: anti-His Alexa647 antibody binding, higher = more signal.
The subject of experiment [10] is Human papillomavirus type 1a E7 protein (residues 1-88). The experiment in a line: HPV1a E7 small-molecule binders, primary screen, biochemical, small-molecule microarray, residues 1-88, 635 nm (AID 1129). The note with it: small-molecule microarray binding, fluorescence 635 nm; higher = more signal.
Experiment [11] has as its target Focal adhesion kinase 1 (Homo sapiens) (UniProt Q05397). Briefly: small-molecule microarray binders of FAK, primary screen, biochemical, 635/667 nm fluorescence, BSA, DTT (AID 1130).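 Also: composite of spot emission at 667 nm and signal to noise over triplicate slides.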 Conditions: PTK2 binding, 635 nm fluorescence, higher = more signal.
Experiment [12] relates to Fibrinogen (Alexa647-labelled). The experiment in a line: fibrinogen binders on compound microarrays, profiling panel, artefact control for SMM control-protein annotation, biochemical, small-molecule microarray, 635/667 nm fluorescence (AID 1131).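 Also: z-score merges 667 nm fluorescence with per-spot signal-to-noise over triplicate slides.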 Conditions: fibrinogen-A647 binding fluorescence, higher = more signal.
Experiment [13] concerns the target Follistatin (Homo sapiens) (UniProt P19883). Briefly: follistatin binders on small-molecule microarrays, primary screen, biochemical, small-molecule microarray, 635/667 nm fluorescence (AID 1132). The note with it: FST binding, 635 nm fluorescence, higher = more signal.
The target of experiment [14] is Fibroblast growth factor 2 (Homo sapiens) (UniProt P09038). Briefly: FGF2 binders on small-molecule microarrays, primary screen, biochemical, small-molecule microarray, 635/667 nm fluorescence (AID 1133). Conditions: small-molecule microarray binding, FGF2, fluorescence 635/667; higher = more signal.
Sequence of Fibroblast growth factor 2 (Homo sapiens) (P09038 whole entry, looked up): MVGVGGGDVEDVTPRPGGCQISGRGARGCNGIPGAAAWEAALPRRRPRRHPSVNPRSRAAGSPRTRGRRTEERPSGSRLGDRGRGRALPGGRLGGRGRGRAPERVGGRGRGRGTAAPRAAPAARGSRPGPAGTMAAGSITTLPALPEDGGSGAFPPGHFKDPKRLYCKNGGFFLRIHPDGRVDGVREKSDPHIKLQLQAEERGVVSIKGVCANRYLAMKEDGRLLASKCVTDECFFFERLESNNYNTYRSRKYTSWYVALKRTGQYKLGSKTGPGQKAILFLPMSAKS
Experiment [15] can be described thus: mitochondrial membrane potential change in A549 cells, profiling panel, cell-based, JC-1 fluorescence, basal, 24 h, 100 nL (AID 1138).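 Also: A549 lung adenocarcinoma cells under basal conditions with no added stimulus; test concentration not given here.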 Conditions: higher = more signal.
The next experiment deals with Lefty1. Briefly: Lefty1 binders on small-molecule microarrays, primary screen, biochemical, small-molecule microarray, 635/667 nm fluorescence (AID 1139). Conditions: small-molecule microarray binding, fluorescence 635/667; higher = more signal.
Experiment [16] deals with wheat germ agglutinin (Triticum aestivum), Alexa647-labelled. Briefly: wheat germ agglutinin binders on compound microarrays, profiling panel, artefact control for SMM control-protein annotation, biochemical, small-molecule microarray, 635/667 nm fluorescence (AID 1140).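 Also: score merges 667 nm feature emission with signal to noise over triplicate slides.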 The note with it: WGA-A647 binding, 635 nm fluorescence, higher = more signal.
Experiment [17] addresses Luciferin 4-monooxygenase (Photinus pyralis) (UniProt P08659). The experiment in a line: firefly luciferase enzyme inhibitors, primary screen, biochemical, luminescence, purified enzyme, 2006 set (AID 1141).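 Also: cell-free assay with purified firefly luciferase at 100 ng per well in PBS; test concentration not given here.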 The note with it: SteadyGlo luminescence, 30 min, higher = more signal, called active from +8 up or from −8 down.

Sequence of Luciferin 4-monooxygenase (Photinus pyralis) (P08659 whole entry, looked up): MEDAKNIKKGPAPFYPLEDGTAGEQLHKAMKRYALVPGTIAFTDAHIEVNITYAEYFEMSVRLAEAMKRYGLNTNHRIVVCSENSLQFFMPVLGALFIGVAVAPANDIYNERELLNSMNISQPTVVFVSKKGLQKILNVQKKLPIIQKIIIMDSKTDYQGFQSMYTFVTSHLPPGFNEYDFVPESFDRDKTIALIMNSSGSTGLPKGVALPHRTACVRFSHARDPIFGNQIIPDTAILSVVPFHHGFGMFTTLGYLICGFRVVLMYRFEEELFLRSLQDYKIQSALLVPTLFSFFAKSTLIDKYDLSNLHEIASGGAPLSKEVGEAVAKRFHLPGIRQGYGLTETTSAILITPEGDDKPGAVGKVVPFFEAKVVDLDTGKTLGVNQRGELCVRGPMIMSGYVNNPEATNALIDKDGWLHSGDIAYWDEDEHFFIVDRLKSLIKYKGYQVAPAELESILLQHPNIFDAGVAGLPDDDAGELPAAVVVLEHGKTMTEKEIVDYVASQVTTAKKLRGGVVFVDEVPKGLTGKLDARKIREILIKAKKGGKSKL
Sequence of Concanavalin-A (Canavalia ensiformis) (P02866 whole entry, looked up): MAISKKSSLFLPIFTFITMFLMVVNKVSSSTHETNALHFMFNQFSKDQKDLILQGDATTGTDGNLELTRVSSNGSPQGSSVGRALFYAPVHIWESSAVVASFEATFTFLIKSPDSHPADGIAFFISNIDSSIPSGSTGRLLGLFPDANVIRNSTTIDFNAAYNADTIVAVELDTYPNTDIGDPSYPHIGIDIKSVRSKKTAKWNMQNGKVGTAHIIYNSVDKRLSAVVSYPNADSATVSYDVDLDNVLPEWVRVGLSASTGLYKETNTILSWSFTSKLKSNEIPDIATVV
Sequence of Follistatin (Homo sapiens) (P19883 whole entry, looked up): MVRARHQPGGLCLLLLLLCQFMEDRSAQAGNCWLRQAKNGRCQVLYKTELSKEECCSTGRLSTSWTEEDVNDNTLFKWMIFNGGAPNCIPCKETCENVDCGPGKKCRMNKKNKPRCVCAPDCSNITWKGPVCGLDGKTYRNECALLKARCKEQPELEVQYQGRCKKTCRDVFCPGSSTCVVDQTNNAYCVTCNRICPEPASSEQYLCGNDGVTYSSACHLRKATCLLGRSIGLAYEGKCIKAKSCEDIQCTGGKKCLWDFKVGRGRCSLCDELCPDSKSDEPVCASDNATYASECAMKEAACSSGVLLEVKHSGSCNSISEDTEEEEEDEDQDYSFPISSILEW
Sequence of Focal adhesion kinase 1 (Homo sapiens) (Q05397 whole entry, looked up): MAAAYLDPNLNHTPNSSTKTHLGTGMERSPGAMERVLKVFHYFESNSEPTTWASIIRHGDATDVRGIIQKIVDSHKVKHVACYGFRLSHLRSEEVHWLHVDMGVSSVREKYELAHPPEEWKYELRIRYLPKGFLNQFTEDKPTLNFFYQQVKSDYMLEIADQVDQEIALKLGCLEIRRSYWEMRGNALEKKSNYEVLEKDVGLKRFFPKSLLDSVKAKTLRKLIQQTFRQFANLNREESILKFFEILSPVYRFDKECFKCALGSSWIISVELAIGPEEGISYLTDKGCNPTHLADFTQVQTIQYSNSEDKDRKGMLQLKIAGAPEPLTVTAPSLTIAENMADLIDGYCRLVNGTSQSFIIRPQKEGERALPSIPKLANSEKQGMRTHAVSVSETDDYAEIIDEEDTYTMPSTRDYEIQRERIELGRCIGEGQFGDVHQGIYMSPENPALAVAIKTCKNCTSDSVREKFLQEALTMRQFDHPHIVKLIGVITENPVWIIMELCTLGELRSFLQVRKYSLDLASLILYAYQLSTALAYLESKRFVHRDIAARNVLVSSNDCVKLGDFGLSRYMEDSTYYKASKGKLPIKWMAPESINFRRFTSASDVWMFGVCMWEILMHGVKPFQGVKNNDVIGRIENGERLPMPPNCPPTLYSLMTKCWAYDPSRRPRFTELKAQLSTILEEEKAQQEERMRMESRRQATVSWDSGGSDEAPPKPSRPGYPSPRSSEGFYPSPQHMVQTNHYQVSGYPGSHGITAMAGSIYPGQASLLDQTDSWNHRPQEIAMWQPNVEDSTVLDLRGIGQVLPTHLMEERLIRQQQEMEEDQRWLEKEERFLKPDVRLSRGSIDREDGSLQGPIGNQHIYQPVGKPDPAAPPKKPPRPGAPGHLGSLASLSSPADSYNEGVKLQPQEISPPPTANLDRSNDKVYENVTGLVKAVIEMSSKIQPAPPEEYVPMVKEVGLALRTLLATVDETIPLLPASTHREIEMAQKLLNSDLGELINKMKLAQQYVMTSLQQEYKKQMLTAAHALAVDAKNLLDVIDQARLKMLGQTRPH

As to `CCOC(=O)C[C@H]1[C@H](OC(=O)c2ccc(-c3ccccc3)cc2)[C@@H](NC(=O)c2ccccc2)c2cc(OCCCO)ccc2N1C(=O)c1ccccc1`, the composite z-score was 0.842 in the experiment with Albumin (Bos taurus); 0.0162 in experiment [2]; -0.0232 in experiment [3]; 0.395 in experiment [4]; 1.67 in experiment [5]; 0.658 in [6]. The composite z-score is 1.33 in the experiment with Sam68 (KHDRBS1); -0.519 in experiment [7]; 0.818 in experiment [8]; 0.698 in experiment [9]; 0.925 in experiment [10]; 0.372 in experiment [11]. In addition, the composite z-score is 0.851 in experiment [12]; -0.129 in experiment [13]; 0.253 in [14]; -0.0764 with Lefty1; 0.646 in experiment [16]. Besides, the composite Z-score in experiment [1] is 0.0948 (inactive). Further, the z-score is 2.3 in experiment [15] and -0.517 (inactive) in experiment [17].
In the case of `O=C(NCc1ccccc1)[C@@H]1c2ccccc2C(=O)N(Cc2ccccc2Cl)[C@H]1c1ccc(CO)cc1`, the composite z-score with Albumin (Bos taurus) is -0.0154; in experiment [2], 0.0749; in [3], -0.0165; in experiment [4] it was 0.693; in experiment [5] it was 2.36; in experiment [6], 0.954. For the same molecule, the composite z-score worked out at 1.35 with Sam68 (KHDRBS1); 0.702 in [7]; 1.13 in experiment [8]; 2.46 in experiment [9]; 1.17 in experiment [10]; 0.719 in [11]. Besides, the composite z-score in experiment [12] stood at 0.562; in experiment [13] it was 1.47; in [14], 1.22; in the experiment on Lefty1 it was 0.817; in experiment [16], 0.704. Besides, the composite Z-score in experiment [1] was 1.24 (inactive). The z-score is 1.88 in experiment [15] and -1.01 (inactive) in experiment [17].
For `C=C(C(=O)CC[C@H](OC(C)=O)c1ccc(CO)o1)C(C)C`, the composite z-score in the experiment with Albumin (Bos taurus) was -0.348; in [2], -0.0264; in [3], -0.0795; in experiment [4], 0.614; in experiment [5], 0.297; in experiment [6], 0.629. Besides, the composite z-score was 0.596 in the experiment on Sam68 (KHDRBS1); -0.413 in [7]; -0.0824 in experiment [8]; -0.361 in [9]; -0.0631 in [10]; 0.384 in experiment [11]. Moreover, the composite z-score was 0.4 in experiment [12]; 0.853 in experiment [13]; 1.01 in [14]; 0.299 in the experiment with Lefty1; -0.432 in [16]. Further, the composite Z-score in [1] is 0.481 (inactive). Moreover, the z-score is 0.191 in experiment [15] and -2.12 (inactive) in [17].
In the case of `CCCC[C@@H](O)C1=C(C)C[C@H]2C(=O)N(C)C(=O)[C@H]2[C@H]1CO`, the composite z-score in the experiment with Albumin (Bos taurus) was 0.799; in [2], -0.132; in [3], -0.112; in [4], 0.804; in experiment [5], 0.48; in experiment [6] it was -0.198. The composite z-score is 0.705 with Sam68 (KHDRBS1); -0.0576 in experiment [7]; 0.0354 in [8]; 0.33 in [9]; -0.196 in experiment [10]; 0.116 in [11]. Moreover, the composite z-score was found to be 0.173 in experiment [12]; 0.186 in [13]; 0.41 in experiment [14]; 0.776 with Lefty1; 1.12 in experiment [16]. For the same molecule, the composite Z-score in experiment [1] was 0.475 (inactive). Besides, the z-score in experiment [15] is 1.52; in experiment [17], -1.41 (inactive).
Turning to `CC(C)[Si](C#C[Si](C(C)C)(C(C)C)C(C)C)(O[C@H](C)c1cn([C@H](C)c2ccccc2)nn1)C(C)C`, the composite z-score with Albumin (Bos taurus) is -0.0001; in experiment [2] it was -0.122; in [3] it was -0.0632; in [4], 0.66; in experiment [5] it was 0.386; in experiment [6], -0.13. In addition, the composite z-score came to 1.16 in the experiment with Sam68 (KHDRBS1); 0.0747 in experiment [7]; 0.927 in experiment [8]; 0.467 in experiment [9]; 0.796 in [10]; 0.768 in experiment [11]. Besides, the composite z-score in experiment [12] turned out to be 0.179; in [13], 0.465; in [14] it was 0.261; in the experiment on Lefty1 it was 0.751; in [16], 0.625. In addition, the composite Z-score in experiment [1] was -0.097 (inactive). For the same molecule, the values for the z-score in experiment [15] and in [17] were 1.8 and -1.4 (inactive), respectively.
